# Test results as given in the supplement of paper PMC10849652.
# Targets with a hit are over-represented here; the source holds about 7,900 in all. About 0.6% of all pairs of compound and target were hits.
# Columns and labels:
# Test in all cases: log2 fold change, soluble protein after heating vs DMSO (PISA); higher = thermal stabilisation; K562 cells, 10 uM, 30 min; active = over 0.2 and 3.5 SD of the protein, either way, in both replicates (recomputed)
# erlotinib = compound: C#Cc1cccc(Nc2ncnc3cc(OCCOC)c(OCCOC)cc23)c1 [erlotinib]
# Summary of the method: (§1)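 Quantification of soluble protein used TMTpro 16plex LC-MS/MS, with channel sums equalised. Samples were the supernatant after 21,000xg for 90 min of pooled aliquots from K562 cells (2×10^6 cells/mL) treated with 10 μM compound for 30 min, heated for 3 min over 48°C-58°C, and extracted in PBS with 0.5% NP-40 at 4°C. Values, from duplicates, describe thermal stability against control samples on a log2 fold-change scale.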
# [1] = compound: C1=CC(=C(C=C1Cl)C2=NC3=NC=CN=C3C(=N2)NC4=CC=NC=C4)F
# Summary of the method: as §1
# [2] = compound: C1=CC(=CC=C1C2=NC3=C(N2)C=C(C=C3)C(=O)N)OC4=CC=C(C=C4)Cl
# Summary of the method: as §1
# [3] = compound: C1=CC2=NC=CN=C2C=C1/C=C/3\C(=O)NC(=O)S3
# Summary of the method: as §1
# [4] = compound: C1=CC=C(C=C1)C2=NC(=C(N2)C3=CC=NC=C3)C4=CC(=C(C=C4)Cl)O
# Summary of the method: as §1
# [5] = compound: C1CCN(C1)C(=O)NC2=CC=CC(=C2)NC3=NC=C(C(=N3)NCCC4=CN=CN4)Br
# Summary of the method: as §1
# [6] = compound: C1CN(CCC1(CC2=CC=C(C=C2)Cl)N)C3=NC=NC4=C3C=CN4
# Summary of the method: as §1
# IRAK-1-4 Inhibitor I = compound: C1COCCN1CCN2C3=CC=CC=C3N=C2NC(=O)C4=CC(=CC=C4)[N+](=O)[O-] [IRAK-1-4 Inhibitor I]
# Summary of the method: as §1
# ibrutinib = compound: C=CC(=O)N1CCC[C@@H](n2nc(-c3ccc(Oc4ccccc4)cc3)c3c(N)ncnc32)C1 [ibrutinib]
# Summary of the method: as §1
# ralimetinib = compound: CC(C)(C)Cn1c(N)nc2ccc(-c3[nH]c(C(C)(C)C)nc3-c3ccc(F)cc3)nc21 [ralimetinib]
# Summary of the method: as §1
# [7] = compound: CC(C)(O)CC(=O)NCCn1ccc2ncnc(Nc3ccc(Oc4cccc(C(F)(F)F)c4)c(Cl)c3)c21
# Summary of the method: as §1
# [8] = compound: CC(C)C1=C2N=C(C=C(N2N=C1)NCC3=CC=CC=C3)NCCCCCCN
# Summary of the method: as §1
# [9] = compound: CC(C)C[C@@H](C=O)NC(=O)[C@H](CC(C)C)NC(=O)[C@H](CC(C)C)NC(=O)OCc1ccccc1
# Summary of the method: as §1
# pinometostat = compound: CC(C)N(C[C@H]1O[C@@H](n2cnc3c(N)ncnc32)[C@H](O)[C@@H]1O)[C@H]1C[C@@H](CCc2nc3cc(C(C)(C)C)ccc3[nH]2)C1 [pinometostat]
# Summary of the method: as §1
# [10] = compound: CC1=C(C(CC(=O)N1)C2=CC=C(C=C2)C(F)(F)F)C(=O)NC3=C(C=C4C(=C3)C=NN4)F
# Summary of the method: as §1
# [11] = compound: CC1=C(C2=C(C=C1)C(=O)C3=CC=CC=C3N2CCCN)C
# Summary of the method: as §1
# [12] = compound: C/C(=N\NC(=O)C1=CC(=CC=C1)S(=O)(=O)N2CCOCC2)/C3=C(C=CC(=C3)Cl)O
# Summary of the method: as §1
# [13] = compound: C1=CC2=C(C=CC(=C2)/C=C\3/C(=O)NC(=NCC4=CC=CS4)S3)N=C1
# Summary of the method: as §1
# [14] = compound: C1=CC=C2C(=C1)C3=NNC4=CC=CC(=C43)C2=O
# Summary of the method: as §1
# [15] = compound: CC(=O)c1cnc2ccc(-c3cc(Cl)c(O)c(Cl)c3)nc2c1N[C@H]1CC[C@H](CN(C)C)CC1
# Summary of the method: as §1
# Sequence of UniProt P55210 (P55210 whole entry, looked up): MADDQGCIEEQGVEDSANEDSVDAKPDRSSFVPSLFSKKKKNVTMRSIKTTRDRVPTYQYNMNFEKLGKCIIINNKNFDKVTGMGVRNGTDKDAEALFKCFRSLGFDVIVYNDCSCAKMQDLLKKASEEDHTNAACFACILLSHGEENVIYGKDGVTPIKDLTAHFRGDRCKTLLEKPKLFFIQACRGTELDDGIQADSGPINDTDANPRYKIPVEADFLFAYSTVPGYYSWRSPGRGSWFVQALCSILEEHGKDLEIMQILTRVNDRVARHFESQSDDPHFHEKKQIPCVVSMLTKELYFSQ
# Sequence of UniProt Q14194 (Q14194 whole entry, looked up): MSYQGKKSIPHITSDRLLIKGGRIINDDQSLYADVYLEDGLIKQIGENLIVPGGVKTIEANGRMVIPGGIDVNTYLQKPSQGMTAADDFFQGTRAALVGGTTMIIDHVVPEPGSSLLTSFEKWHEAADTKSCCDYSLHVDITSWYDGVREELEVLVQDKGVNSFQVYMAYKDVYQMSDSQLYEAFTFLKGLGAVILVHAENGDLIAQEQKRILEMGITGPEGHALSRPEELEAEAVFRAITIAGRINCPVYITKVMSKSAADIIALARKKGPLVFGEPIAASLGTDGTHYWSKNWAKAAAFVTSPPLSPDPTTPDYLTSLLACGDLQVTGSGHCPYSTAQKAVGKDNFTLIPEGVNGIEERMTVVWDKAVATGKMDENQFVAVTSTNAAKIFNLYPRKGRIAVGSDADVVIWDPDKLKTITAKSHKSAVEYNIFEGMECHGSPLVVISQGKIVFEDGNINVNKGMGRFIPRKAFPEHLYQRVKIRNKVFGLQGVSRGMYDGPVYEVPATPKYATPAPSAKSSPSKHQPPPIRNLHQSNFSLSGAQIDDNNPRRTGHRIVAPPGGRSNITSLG
# Sequence of UniProt Q9BSQ5 (Q9BSQ5 whole entry, looked up): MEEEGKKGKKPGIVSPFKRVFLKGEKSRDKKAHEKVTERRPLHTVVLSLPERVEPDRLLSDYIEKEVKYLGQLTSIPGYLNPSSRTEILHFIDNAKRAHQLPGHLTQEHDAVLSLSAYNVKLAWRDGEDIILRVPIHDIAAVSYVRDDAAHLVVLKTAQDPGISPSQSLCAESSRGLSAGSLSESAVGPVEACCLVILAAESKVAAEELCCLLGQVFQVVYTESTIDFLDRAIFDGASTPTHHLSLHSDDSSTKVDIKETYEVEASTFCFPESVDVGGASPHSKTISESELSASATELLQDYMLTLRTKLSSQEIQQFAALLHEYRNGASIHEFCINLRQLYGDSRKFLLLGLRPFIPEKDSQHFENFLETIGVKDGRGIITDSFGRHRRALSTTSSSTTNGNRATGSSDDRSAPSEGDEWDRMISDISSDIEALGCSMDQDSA
# Sequence of UniProt Q7Z4R8 (Q7Z4R8 whole entry, looked up): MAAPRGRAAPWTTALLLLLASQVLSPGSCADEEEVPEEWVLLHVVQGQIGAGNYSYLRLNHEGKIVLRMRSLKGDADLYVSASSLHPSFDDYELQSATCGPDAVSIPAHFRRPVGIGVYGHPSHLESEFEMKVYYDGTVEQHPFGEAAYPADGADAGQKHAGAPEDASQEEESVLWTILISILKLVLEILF
# Sequence of UniProt Q9H257 (Q9H257 whole entry, looked up): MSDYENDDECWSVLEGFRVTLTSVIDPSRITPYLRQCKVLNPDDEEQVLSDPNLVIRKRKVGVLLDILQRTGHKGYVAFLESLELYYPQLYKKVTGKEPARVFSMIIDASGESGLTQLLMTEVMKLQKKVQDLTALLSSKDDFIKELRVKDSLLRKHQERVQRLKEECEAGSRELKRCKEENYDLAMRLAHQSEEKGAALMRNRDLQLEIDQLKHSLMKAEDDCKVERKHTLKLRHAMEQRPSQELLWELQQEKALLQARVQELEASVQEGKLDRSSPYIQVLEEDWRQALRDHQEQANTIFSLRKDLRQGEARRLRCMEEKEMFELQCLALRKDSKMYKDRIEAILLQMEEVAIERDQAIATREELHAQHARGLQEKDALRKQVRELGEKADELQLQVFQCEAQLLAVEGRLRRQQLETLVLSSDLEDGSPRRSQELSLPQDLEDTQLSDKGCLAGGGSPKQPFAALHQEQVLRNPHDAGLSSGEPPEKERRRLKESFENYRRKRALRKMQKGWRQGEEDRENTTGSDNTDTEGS
# Sequence of UniProt Q2TAC2 (Q2TAC2 whole entry, looked up): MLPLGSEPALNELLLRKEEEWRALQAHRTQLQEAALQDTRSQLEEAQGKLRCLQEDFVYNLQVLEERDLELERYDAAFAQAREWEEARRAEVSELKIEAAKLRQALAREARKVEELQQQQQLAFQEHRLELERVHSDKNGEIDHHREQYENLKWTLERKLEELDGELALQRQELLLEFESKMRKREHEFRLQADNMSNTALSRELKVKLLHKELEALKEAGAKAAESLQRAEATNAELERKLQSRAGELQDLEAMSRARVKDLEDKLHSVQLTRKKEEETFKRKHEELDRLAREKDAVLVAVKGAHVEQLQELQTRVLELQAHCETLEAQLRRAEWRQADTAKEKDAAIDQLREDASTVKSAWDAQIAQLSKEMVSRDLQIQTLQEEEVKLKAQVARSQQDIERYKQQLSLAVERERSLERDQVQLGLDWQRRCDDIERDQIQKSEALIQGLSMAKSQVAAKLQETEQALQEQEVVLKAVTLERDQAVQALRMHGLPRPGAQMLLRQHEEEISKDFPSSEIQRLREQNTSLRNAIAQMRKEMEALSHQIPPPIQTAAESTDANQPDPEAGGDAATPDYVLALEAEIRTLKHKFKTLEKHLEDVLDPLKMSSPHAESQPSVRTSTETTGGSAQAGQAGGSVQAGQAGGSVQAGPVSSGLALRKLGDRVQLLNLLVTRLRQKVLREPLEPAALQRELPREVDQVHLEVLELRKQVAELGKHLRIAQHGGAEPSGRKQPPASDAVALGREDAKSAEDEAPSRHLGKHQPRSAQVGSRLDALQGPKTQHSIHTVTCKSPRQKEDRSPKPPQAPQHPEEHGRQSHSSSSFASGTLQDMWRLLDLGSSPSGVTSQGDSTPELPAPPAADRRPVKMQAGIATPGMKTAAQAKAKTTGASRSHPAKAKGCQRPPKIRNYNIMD
# Sequence of UniProt P34810 (P34810 whole entry, looked up): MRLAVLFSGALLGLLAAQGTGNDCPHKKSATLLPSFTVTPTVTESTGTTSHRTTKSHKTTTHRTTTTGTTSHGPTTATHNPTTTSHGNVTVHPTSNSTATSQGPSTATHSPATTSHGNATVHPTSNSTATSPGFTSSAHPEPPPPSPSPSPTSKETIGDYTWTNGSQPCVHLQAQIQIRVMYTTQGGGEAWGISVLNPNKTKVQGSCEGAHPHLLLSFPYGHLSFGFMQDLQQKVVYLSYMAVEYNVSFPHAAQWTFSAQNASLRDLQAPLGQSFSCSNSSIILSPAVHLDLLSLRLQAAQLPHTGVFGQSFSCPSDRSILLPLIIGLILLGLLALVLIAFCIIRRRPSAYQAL
# Sequence of UniProt Q8WUD6 (Q8WUD6 whole entry, looked up): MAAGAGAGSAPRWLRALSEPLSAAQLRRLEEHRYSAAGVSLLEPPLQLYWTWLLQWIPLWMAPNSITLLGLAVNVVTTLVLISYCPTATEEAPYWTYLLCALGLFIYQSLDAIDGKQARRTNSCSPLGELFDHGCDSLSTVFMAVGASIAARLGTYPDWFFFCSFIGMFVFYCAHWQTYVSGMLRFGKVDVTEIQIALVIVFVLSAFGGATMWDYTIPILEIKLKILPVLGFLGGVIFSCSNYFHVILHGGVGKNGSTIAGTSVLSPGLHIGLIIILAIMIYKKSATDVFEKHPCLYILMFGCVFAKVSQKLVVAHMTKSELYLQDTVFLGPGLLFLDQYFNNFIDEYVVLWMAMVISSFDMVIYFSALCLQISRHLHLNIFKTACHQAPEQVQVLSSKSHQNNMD
# Sequence of UniProt Q9P0B6 (Q9P0B6 whole entry, looked up): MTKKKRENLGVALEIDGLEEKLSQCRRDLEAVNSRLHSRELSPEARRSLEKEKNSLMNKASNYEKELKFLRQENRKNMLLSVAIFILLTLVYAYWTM
# Sequence of UniProt O60583 (O60583 whole entry, looked up): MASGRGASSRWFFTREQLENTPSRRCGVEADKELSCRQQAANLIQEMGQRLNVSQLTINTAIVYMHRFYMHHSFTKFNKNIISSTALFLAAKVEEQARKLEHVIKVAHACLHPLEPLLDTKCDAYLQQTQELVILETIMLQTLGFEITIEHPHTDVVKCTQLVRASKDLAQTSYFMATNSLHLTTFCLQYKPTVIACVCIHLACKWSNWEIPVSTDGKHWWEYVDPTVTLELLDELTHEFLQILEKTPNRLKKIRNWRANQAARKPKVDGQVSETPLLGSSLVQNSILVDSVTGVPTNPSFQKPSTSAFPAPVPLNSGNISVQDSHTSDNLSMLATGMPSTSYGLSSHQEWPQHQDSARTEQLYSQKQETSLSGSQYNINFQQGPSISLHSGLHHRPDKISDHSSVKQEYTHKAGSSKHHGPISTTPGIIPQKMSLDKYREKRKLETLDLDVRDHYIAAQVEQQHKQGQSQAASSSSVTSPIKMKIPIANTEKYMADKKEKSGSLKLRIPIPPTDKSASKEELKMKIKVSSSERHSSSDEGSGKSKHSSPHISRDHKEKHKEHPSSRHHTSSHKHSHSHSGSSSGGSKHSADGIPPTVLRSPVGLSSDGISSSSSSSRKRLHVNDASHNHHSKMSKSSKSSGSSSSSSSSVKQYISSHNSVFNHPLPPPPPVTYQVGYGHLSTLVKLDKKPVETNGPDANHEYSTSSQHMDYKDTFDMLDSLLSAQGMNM
# Sequence of UniProt Q96GV9 (Q96GV9 whole entry, looked up): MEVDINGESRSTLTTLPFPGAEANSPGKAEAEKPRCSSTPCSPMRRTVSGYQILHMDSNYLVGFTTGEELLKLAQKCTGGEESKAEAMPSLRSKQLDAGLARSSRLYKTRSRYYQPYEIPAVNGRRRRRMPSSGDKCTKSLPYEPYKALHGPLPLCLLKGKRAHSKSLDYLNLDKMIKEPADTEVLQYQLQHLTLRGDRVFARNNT
# Sequence of UniProt Q8N668 (Q8N668 whole entry, looked up): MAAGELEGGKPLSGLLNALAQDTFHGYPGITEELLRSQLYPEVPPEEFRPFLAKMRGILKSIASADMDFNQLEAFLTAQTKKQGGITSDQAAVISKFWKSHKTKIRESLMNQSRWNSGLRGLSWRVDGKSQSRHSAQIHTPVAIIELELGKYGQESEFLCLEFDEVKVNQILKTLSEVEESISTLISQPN
Target,log2 fold change (erlotinib),log2 fold change [1],log2 fold change [2],log2 fold change [3],log2 fold change [4],log2 fold change [5],log2 fold change [6],log2 fold change (IRAK-1-4 Inhibitor I),log2 fold change (ibrutinib),log2 fold change (ralimetinib),log2 fold change [7],log2 fold change [8],log2 fold change [9],log2 fold change (pinometostat),log2 fold change [10],log2 fold change [11],log2 fold change [12],log2 fold change [13],log2 fold change [14],log2 fold change [15]
COMMD1 (UniProt Q8N668),-0.136 (inactive),-0.241 (inactive),0.15 (inactive),-0.088 (inactive),0.066 (inactive),0.037 (inactive),-0.083 (inactive),-0.033 (inactive),-0.083 (inactive),0.036 (inactive),0.06 (inactive),-0.177 (inactive),0.19 (inactive),0.046 (inactive),0.027 (inactive),0.006 (inactive),,,,
CD68 (UniProt P34810),-0.13 (inactive),,0.022 (inactive),0.094 (inactive),,,,,0.057 (inactive),,,-0.535 (active),,,,,,,,
CHPT1 (UniProt Q8WUD6),,0.24 (inactive),,,0 (inactive),-0.004 (inactive),0.01 (inactive),,,-0.132 (inactive),0.223 (inactive),,-0.002 (inactive),,0.26 (inactive),0.044 (inactive),0.181 (inactive),0.078 (inactive),-0.024 (inactive),0.023 (inactive)
CCM2 isoform 2 (UniProt Q9BSQ5),0.142 (inactive),-0.042 (inactive),0.035 (inactive),0.083 (inactive),0.013 (inactive),0.09 (inactive),0.16 (inactive),0.027 (inactive),-0.004 (inactive),0.04 (inactive),0.027 (inactive),-0.085 (inactive),0.009 (inactive),0.056 (inactive),,-0.013 (inactive),,,,
CFAP47 (UniProt Q6ZTR5),,0.053 (inactive),,-0.123 (inactive),,,,,-0.109 (inactive),,0.006 (inactive),,,,,,-0.734 (active),0.355 (inactive),0.132 (inactive),0.153 (inactive)
CRLS1 (UniProt Q9UJA2),-0.034 (inactive),,0.019 (inactive),,,-0.019 (inactive),0.074 (inactive),-0.03 (inactive),,,,0.036 (inactive),,-0.071 (inactive),-0.032 (inactive),-0.005 (inactive),,,,
CAD (UniProt H7BZB3),,,,,,,,,,,,,,,,,-0.061 (inactive),0.242 (inactive),-0.058 (inactive),-0.322 (inactive)
CCDC167 (UniProt Q9P0B6),0.068 (inactive),0.008 (inactive),-0.041 (inactive),0.054 (inactive),0.072 (inactive),0.054 (inactive),0.224 (inactive),-0.056 (inactive),0.013 (inactive),-0.028 (inactive),0.163 (inactive),-0.258 (inactive),0.061 (inactive),0.052 (inactive),0.034 (inactive),0.021 (inactive),,,,
CASP7 isoform 3 (UniProt P55210),0.133 (inactive),-0.105 (inactive),0.217 (inactive),0.118 (inactive),,,,,-0.005 (inactive),,-0.003 (inactive),0.035 (inactive),,,0.064 (inactive),,,,,
CRTC3 (UniProt Q6UUV7),,0.04 (inactive),,0.094 (inactive),-0.146 (inactive),0.02 (inactive),0.075 (inactive),,-0.035 (inactive),0.048 (inactive),-0.104 (inactive),,0.042 (inactive),,,0 (inactive),,,,
CCNL1 (UniProt Q9UK58),-0.001 (inactive),,0.094 (inactive),,,,,,,,,-0.188 (inactive),,,,,,,,
CARD9 (UniProt Q9H257),-0.173 (inactive),,0.056 (inactive),,0.129 (inactive),,,-0.181 (inactive),,0.15 (inactive),,0.071 (inactive),0.178 (inactive),0.202 (inactive),,,0.211 (inactive),-0.184 (inactive),-0.058 (inactive),-0.255 (inactive)
CLINT1 (UniProt Q14677),,-0.12 (inactive),,0.035 (inactive),,-0.097 (inactive),-0.057 (inactive),,,,0.221 (inactive),,,0.058 (inactive),0.099 (inactive),-0.114 (inactive),-0.106 (inactive),-0.176 (inactive),0.031 (inactive),0.059 (inactive)
CCDC57 (UniProt Q2TAC2),0.044 (inactive),0.031 (inactive),-0.051 (inactive),-0.021 (inactive),0.003 (inactive),0.012 (inactive),0.026 (inactive),0.067 (inactive),-0.021 (inactive),0.005 (inactive),-0.007 (inactive),0.041 (inactive),0.05 (inactive),-0.04 (inactive),0.042 (inactive),0.012 (inactive),,,,
CNN1 (UniProt P51911),,0.055 (inactive),,,,-0.129 (inactive),0.118 (inactive),,,,-0.071 (inactive),,,,0.144 (inactive),0.145 (inactive),0.062 (inactive),0.063 (inactive),0.041 (inactive),-0.086 (inactive)
C5orf30 (UniProt Q96GV9),,-0.056 (inactive),,,,0.01 (inactive),0.128 (inactive),,,,0.059 (inactive),,,,,-0.284 (inactive),0.267 (inactive),0.062 (inactive),-0.347 (inactive),-0.917 (active)
CCNT2 (UniProt O60583),,-0.105 (inactive),,,-0.025 (inactive),-0.176 (inactive),-0.027 (inactive),,,0.191 (inactive),0.059 (inactive),,0.116 (inactive),,0.011 (inactive),-0.062 (inactive),0 (inactive),-0.029 (inactive),-0.08 (inactive),-0.797 (active)
COMMD3-BMI1 (UniProt R4GMX3),,-0.051 (inactive),,,,-0.191 (inactive),0.095 (inactive),,,,-0.003 (inactive),,,,0.028 (inactive),-0.071 (inactive),-0.043 (inactive),0.077 (inactive),-0.169 (inactive),0.055 (inactive)
"CCDC187, A0A1W2PQX5",,-0.079 (inactive),,,-0.055 (inactive),,,,,-0.237 (inactive),0.201 (inactive),,0.001 (inactive),,-0.11 (inactive),,-0.124 (inactive),0.169 (inactive),0.013 (inactive),-0.14 (inactive)
CLCN5 isoform 2 (UniProt P51795),-0.009 (inactive),,0.064 (inactive),,0.125 (inactive),-0.098 (inactive),-0.011 (inactive),-0.019 (inactive),,-0.154 (inactive),,-0.29 (inactive),-0.004 (inactive),0.061 (inactive),0.021 (inactive),0.009 (inactive),,,,
CRMP1 isoform 2 (UniProt Q14194),-0.1 (inactive),,0.009 (inactive),-0.011 (inactive),,0.088 (inactive),-0.014 (inactive),,0.038 (inactive),,,0.124 (inactive),,,0.196 (inactive),0.181 (inactive),-0.273 (inactive),0.101 (inactive),-0.037 (inactive),-0.224 (inactive)
CA1 (UniProt E5RIF9),,0.096 (inactive),,0.135 (inactive),,0.014 (inactive),-0.453 (inactive),,0.161 (inactive),,-0.052 (inactive),,,,,-0.02 (inactive),,,,
C6orf120 (UniProt Q7Z4R8),-0.2 (inactive),,0.134 (inactive),-0.003 (inactive),-0.009 (inactive),0.005 (inactive),0.028 (inactive),0.116 (inactive),-0.003 (inactive),0.015 (inactive),,-0.19 (inactive),-0.003 (inactive),-0.023 (inactive),0.062 (inactive),0.002 (inactive),,,,
CASP10 isoform 4 (UniProt Q92851),,0.026 (inactive),,-0.046 (inactive),0.051 (inactive),-0.13 (inactive),-0.21 (inactive),-0.132 (inactive),-0.083 (inactive),0.095 (inactive),-0.13 (inactive),,-0.015 (inactive),0.047 (inactive),0.021 (inactive),0.262 (inactive),0.138 (inactive),0.124 (inactive),-0.04 (inactive),0.083 (inactive)
CFAP58 (UniProt Q5T655),,,,,0.047 (inactive),,,,,-0.04 (inactive),,,-0.035 (inactive),,,,,,,
CS (UniProt F8VU34),,,,0.06 (inactive),,,,,-0.137 (inactive),,,,,,,,,,,
